This is part of a sample that, as a whole, favours compounds with a hit. Of some 83,000 tested, about 20% had one in any assay.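 For each line, cells grew in 96-well plates with the test compound present at a single concentration for 48 hours.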 The source made the active and inactive calls.

The subject of the assay is MDA-MB-435 melanoma. In words: NCI-60 one-dose screen, 48 h (100 = growth as untreated, 0 = no growth, -100 = all killed). Particulars: 10 µM unless noted. As to the method:
Growth inhibition of the MDA-MB-435 human Melanoma tumor cell line is measured as a screen for anti-cancer activity. Cells are grown in 96 well plates and exposed to the test compound for 48 hours. Compounds are tested at a single concentration, which is 10^-5 M for most compounds. The reported endpoint is percent growth (GI% or GIPRCNT), where numbers from 0 - 100% represent growth inhibition, and numbers from -100% - 0 represent cell death. For example, a value of 40 represents 60% growth inhibition. A value of 0 means no net growth occurred over the course of the experiment. A value of -40 indicates 40% of cells at the beginning of the experiment died by the end of the experiment. A value of -100 means all cells are dead at the end of the experiment.
NCI-60 Human Tumor Cell Lines Screen was performed using the standard one-dose NCI protocol, which is described in more detail at https://dtp.cancer.gov/discovery_development/nci-60/default.htm.
Compounds with GIPRCNT values below 10 were considered active. Activity score was based on GIPRCNT using the following formula: […]
Score is 0 for GIPRCNT values of 100 or above, 50 for GIPRCNT values of 0, and 100 for GIPRCNT values of -100.
In the case of `C=CC(=O)N1CCN(c2ccc3cccc(NC(=O)c4cnc(C)cn4)c3n2)CC1`, the growth was 33.1% (inactive).

As for `CCOC(=O)n1cc(-c2nonc2-c2cn(C)c3ccccc23)c2ccccc21`, the growth was -8% (active). With `O=C(O)CCCc1cnc2c3sccc3nc(SCc3c(Cl)cccc3Cl)n12`, the growth was 6.44% (active). Under `COc1ccc2cc(-c3cnc4nonc4n3)ccc2c1` stands -14.9% (active). Then `Cc1ccc(-c2csc(NC(=O)N3CCN(c4cc5c(cc4F)c(=O)c(C(=O)O)cn5C4CC4)CC3)n2)cc1`, with 17.6% (inactive); and `COc1ccc(Cc2nnc(Nc3nc4ccccc4s3)s2)cc1`, with 96.8% (inactive).

With `CCN1C(=O)N(CC)C2C1NN=C1SCC(=O)N12` (stereo not given), the growth is 99.1% (inactive). Then `CCOC(=O)c1c(NC(=O)CSc2n[nH]c3nc4ccccc4n23)sc(CC)c1C`, with 103% (inactive).

For the molecule `CCOc1ccc(NC(=O)c2cc(OC)c(OC)c(OC)c2)cc1`, the growth was -10.9% (active). `Cc1ncc(C(=O)Nc2ccc(CN3CCN(C)CC3)c(C(F)(F)F)c2)cc1C#Cc1cnc(N)c2ccncc12`: the growth is -94% (active).

`CCNCc1ccc(O)c2ncccc12`: the growth was 16.6% (inactive). Under `C/C(C=O)=C\c1ccc2c(c1)OCO2` stands 107% (inactive); under `CC(C(=O)O)n1c(O)c(C=Nc2cccnc2)sc1=S` (stereo not given), 100% (inactive).

As to `COc1ccc(C2=CN3CC=CCC3CC2=O)cc1` (stereo not given), the growth was 106% (inactive). Then `COC(=O)C1=C(C)NC(C)=C(C(=O)OCC(C)C)C1c1ccccc1[N+](=O)[O-]` (stereo not given), with 54.8% (inactive); and `COc1cc2oc(-c3cccc(NC(=O)c4ccc5c(c4)OCO5)c3)cc(=O)c2c(OC)c1OC`, with 53.3% (inactive).

Take `S=c1[nH]c2cc(Cl)ccc2o1`: the growth was 96.5% (inactive). Then `CCOC(=O)c1n[nH]n2c1nc(=O)c1cnn(C)c12`, with 105% (inactive). Under `O=C1OCC2=C1C(c1cccc(F)c1)c1cc3c(cc1N2CCO)OCO3` (stereo not given) stands -0.149% (active); under `N/C(=N\c1nc2ccccc2s1)NC(=NC1CCCCC1)NC1CCCCC1`, -33.7% (active).

With `Cc1ccc(/C=C(\C#N)C(=O)Nc2ncc(Cc3cc(Cl)ccc3Cl)s2)o1`, the growth was 30.4% (inactive). On to `C=C(CO)[C@@H]1CC[C@]2(COC3CCCCO3)CC[C@]3(C)[C@H](CC[C@@H]4[C@@]5(C)C=C(C=O)C(=O)C(C)(C)[C@@H]5CC[C@]43C)[C@@H]12` (stereo not given in full), for which the growth was -83.9% (active). Under `O=C(/C=C/C12c3ccccc3C(c3ccccc31)C1C(=O)NC(=O)C12)c1ccc(F)cc1` (stereo not given) stands -12.8% (active); under `COc1ccc2nc(Cl)c(/C=C/C(=O)c3ccc(NC(=O)CSc4nnc(-c5ccc(Cl)c(Cl)c5)n4-c4ccccc4)cc3)cc2c1`, 95.6% (inactive). Then `O=C1/C(=C/c2ccc(Br)cc2)COc2ccc(O)c(O)c21`, with -24.4% (active).

With `COc1ccccc1NC(=O)c1ccc(/C=C/C(=O)c2nccn2C)cc1`, the growth is -75.7% (active). Consider `CC[C@@H](c1ccc2cc(OC)ccc2c1)C(C)(C)C(=O)F`, for which the growth was 102% (inactive). Turning to `NC(=S)N/N=C/c1cn(-c2ccccc2)nc1-c1cc2ccccc2oc1=O`, the growth was -47.5% (active). Under `CCOC(=O)NN1CC(O)=C(c2nc(-c3ccc(Br)cc3)cs2)C1=N` stands 103% (inactive). Under `CCOC(=O)C/C(=N\Nc1cc(=O)[nH]c2ccc(Cl)cc12)C(=O)OCC` stands 102% (inactive); under `CCOC(=O)N1CCN(S(=O)(=O)c2oc(-c3ccc(Cl)cc3)nc2C#N)CC1`, 98.6% (inactive). Under `CCN(CC)CCOc1ccc(Nc2ncc3cc(-c4ccc(O)cc4)c(=O)n(C)c3n2)cc1` stands 61.1% (inactive); under `COc1ccc2nc3cc(Cl)ccc3c(NCCN)c2c1`, -90.2% (active); under `C[N+](C)(C/C=C/c1ccccc1)Cc1ccccc1`, 101% (inactive). As to `O=C(Nc1cccnc1Nc1ccc(Cl)cc1)c1cn(Cc2ccc(F)cc2)nn1`, the growth is 97.2% (inactive).

Turning to `O=C1/C(=C/c2ccccc2)CN(C(=O)c2cccnc2)C/C1=C\c1ccccc1`, the growth was -27.7% (active).

With `Cn1cc(-c2ccc3cc(-c4ccc(CC(=O)Nc5cc(C(C)(C)C)on5)cc4)cnc3c2)cn1`, the growth is 17.1% (inactive). In the case of `CC1O[C@@H]2C[C@@](O)([C@H]1O)n1c3ccccc3c3c4c(c5c6ccccc6n2c5c31)C(=O)NC4=O` (stereo not given in full), the growth is 43.1% (inactive). Then `CC1(C)OC(=O)C(=Cc2cccc(Br)c2)C(=O)O1`, with 108% (inactive); and `COc1ccc(-c2ccc(-c3ccc(C(=N)N)cn3)s2)cc1`, with 97% (inactive).

The values above are taken from PubChem BioAssay (NCI).
